# Experimental data taken from ChEMBL document CHEMBL2218924, “A broad activity screen in support of a chemogenomic map for kinase signalling research and drug discovery” (Biochem J, 2013).
# How the values were obtained:
# [1] = target: Ephrin type-A receptor 4 (Homo sapiens) (UniProt P54764); conditions: at 1 µM
# [2] = target: Ephrin type-A receptor 4 (Homo sapiens) (UniProt P54764); conditions: at 10 µM
# [3] = target: Ephrin type-A receptor 5 (Homo sapiens) (UniProt P54756); conditions: at 1 µM
# Ephrin type-A receptor 5 (Homo sapiens), sequence (P54756 whole entry): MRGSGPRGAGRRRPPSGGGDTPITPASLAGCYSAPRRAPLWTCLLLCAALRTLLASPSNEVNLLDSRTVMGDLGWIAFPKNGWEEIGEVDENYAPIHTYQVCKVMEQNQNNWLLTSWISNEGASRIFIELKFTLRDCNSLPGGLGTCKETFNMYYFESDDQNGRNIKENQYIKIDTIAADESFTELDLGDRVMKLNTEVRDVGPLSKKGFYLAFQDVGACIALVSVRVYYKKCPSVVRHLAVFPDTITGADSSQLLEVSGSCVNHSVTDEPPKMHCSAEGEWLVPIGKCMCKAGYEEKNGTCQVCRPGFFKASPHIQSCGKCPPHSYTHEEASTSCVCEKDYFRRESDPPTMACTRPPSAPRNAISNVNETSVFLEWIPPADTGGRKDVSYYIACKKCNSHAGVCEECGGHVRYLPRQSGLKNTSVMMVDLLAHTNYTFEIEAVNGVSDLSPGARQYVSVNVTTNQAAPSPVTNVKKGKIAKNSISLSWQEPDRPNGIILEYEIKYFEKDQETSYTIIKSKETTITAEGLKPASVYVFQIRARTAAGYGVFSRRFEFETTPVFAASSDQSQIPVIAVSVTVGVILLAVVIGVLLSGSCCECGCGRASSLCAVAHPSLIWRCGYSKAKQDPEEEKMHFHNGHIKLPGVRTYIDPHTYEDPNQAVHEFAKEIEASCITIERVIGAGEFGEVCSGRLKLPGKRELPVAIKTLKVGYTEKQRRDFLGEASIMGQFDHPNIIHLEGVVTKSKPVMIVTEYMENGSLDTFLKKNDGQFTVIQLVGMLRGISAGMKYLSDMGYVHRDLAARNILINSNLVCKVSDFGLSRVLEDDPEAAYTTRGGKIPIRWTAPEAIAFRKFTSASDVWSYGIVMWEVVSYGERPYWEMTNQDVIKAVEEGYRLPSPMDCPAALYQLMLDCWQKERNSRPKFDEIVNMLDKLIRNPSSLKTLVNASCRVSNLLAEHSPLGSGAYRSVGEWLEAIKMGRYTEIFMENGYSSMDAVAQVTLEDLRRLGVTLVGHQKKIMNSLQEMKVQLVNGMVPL
# [4] = target: Ephrin type-A receptor 5 (Homo sapiens) (UniProt P54756); conditions: at 10 µM
# [5] = target: Ephrin type-A receptor 7 (Homo sapiens) (UniProt Q15375); conditions: at 1 µM
# Ephrin type-A receptor 7 (Homo sapiens), sequence (Q15375 28-998 limits assumed): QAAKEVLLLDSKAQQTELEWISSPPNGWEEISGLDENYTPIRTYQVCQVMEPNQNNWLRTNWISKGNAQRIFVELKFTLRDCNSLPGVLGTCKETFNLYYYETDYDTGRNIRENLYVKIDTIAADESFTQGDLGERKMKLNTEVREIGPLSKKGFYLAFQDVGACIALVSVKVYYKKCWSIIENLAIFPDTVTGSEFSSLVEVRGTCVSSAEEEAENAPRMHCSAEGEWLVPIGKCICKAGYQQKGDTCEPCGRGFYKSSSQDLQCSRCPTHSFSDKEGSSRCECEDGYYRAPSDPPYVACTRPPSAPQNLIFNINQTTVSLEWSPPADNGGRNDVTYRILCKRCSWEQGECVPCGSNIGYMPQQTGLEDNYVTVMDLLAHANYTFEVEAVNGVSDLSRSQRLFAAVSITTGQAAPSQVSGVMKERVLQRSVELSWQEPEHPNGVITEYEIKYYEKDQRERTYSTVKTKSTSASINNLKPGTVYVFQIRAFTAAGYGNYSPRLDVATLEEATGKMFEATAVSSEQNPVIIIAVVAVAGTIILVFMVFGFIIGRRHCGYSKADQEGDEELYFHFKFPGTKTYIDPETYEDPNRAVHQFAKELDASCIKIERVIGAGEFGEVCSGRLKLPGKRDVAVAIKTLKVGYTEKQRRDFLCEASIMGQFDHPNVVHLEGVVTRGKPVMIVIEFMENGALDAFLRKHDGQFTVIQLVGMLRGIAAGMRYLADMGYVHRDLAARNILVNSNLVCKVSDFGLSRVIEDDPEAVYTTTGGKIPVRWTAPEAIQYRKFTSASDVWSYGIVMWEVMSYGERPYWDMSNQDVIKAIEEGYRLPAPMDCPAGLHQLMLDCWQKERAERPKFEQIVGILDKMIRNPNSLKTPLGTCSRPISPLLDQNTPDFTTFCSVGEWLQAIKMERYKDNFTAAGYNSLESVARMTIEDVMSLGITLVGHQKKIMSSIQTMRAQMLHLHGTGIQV
# [6] = target: Ephrin type-A receptor 7 (Homo sapiens) (UniProt Q15375); conditions: at 10 µM
# [7] = target: T1, Ephrin type-A receptor 8 (Homo sapiens) (UniProt P29322); conditions: at 10 µM
# T1 sequence (whole entry): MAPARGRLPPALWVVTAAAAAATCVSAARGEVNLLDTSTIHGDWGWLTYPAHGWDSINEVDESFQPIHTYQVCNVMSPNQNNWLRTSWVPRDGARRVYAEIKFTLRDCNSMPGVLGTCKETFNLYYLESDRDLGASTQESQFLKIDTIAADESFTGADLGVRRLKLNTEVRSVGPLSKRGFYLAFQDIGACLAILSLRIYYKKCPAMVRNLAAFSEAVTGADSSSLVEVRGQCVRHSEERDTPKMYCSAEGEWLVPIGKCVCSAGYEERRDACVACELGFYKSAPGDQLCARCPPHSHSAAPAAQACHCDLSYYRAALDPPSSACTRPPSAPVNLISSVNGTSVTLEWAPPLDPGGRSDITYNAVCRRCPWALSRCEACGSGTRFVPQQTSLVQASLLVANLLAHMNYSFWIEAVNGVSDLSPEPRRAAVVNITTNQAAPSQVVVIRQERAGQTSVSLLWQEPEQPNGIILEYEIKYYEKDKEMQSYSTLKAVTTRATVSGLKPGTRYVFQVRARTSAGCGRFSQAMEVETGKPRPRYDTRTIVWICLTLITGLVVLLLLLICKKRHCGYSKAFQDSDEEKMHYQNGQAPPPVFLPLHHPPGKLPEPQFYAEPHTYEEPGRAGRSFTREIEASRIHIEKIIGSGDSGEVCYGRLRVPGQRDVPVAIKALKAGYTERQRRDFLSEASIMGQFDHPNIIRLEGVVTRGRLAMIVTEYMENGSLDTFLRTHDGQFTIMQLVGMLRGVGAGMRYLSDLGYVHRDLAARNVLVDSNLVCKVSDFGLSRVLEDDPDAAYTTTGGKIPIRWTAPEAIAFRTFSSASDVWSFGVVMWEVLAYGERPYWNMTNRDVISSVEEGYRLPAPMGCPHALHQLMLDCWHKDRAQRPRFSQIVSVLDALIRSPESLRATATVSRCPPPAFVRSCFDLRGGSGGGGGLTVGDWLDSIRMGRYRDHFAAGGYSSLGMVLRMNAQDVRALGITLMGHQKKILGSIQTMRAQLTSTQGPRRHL
# [8] = target: T2, Ephrin type-B receptor 1 (Homo sapiens) (UniProt P54762); conditions: at 1 µM
# T2 sequence (whole entry): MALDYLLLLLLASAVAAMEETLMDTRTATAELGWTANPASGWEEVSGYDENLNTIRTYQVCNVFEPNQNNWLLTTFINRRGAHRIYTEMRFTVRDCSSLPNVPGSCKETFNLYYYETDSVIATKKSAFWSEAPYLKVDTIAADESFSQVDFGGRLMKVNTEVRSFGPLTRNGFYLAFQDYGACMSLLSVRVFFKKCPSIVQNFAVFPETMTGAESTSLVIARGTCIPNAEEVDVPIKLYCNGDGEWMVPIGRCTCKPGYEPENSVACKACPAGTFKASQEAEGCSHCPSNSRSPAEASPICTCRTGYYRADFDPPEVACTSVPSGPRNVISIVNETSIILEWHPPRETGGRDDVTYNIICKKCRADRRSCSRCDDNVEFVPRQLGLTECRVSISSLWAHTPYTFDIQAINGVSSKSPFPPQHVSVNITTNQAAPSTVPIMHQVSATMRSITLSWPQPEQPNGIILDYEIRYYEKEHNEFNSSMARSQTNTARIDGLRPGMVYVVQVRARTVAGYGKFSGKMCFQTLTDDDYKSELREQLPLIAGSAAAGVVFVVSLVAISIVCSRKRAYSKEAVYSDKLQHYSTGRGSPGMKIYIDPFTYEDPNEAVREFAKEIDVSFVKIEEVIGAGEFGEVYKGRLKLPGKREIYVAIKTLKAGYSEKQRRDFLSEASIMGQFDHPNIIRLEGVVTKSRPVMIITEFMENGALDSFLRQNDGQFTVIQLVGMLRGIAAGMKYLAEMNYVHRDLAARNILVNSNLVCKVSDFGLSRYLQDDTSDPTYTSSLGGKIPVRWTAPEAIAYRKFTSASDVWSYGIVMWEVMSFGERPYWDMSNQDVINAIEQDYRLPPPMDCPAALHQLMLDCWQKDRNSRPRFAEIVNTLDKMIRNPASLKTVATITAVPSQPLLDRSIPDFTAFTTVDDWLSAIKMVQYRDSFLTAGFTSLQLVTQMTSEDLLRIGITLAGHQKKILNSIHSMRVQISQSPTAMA
# [9] = target: T2, Ephrin type-B receptor 1 (Homo sapiens); conditions: at 10 µM
# [10] = target: T3, Ephrin type-B receptor 2 (Homo sapiens) (UniProt P29323); conditions: at 1 µM
# T3 sequence (whole entry): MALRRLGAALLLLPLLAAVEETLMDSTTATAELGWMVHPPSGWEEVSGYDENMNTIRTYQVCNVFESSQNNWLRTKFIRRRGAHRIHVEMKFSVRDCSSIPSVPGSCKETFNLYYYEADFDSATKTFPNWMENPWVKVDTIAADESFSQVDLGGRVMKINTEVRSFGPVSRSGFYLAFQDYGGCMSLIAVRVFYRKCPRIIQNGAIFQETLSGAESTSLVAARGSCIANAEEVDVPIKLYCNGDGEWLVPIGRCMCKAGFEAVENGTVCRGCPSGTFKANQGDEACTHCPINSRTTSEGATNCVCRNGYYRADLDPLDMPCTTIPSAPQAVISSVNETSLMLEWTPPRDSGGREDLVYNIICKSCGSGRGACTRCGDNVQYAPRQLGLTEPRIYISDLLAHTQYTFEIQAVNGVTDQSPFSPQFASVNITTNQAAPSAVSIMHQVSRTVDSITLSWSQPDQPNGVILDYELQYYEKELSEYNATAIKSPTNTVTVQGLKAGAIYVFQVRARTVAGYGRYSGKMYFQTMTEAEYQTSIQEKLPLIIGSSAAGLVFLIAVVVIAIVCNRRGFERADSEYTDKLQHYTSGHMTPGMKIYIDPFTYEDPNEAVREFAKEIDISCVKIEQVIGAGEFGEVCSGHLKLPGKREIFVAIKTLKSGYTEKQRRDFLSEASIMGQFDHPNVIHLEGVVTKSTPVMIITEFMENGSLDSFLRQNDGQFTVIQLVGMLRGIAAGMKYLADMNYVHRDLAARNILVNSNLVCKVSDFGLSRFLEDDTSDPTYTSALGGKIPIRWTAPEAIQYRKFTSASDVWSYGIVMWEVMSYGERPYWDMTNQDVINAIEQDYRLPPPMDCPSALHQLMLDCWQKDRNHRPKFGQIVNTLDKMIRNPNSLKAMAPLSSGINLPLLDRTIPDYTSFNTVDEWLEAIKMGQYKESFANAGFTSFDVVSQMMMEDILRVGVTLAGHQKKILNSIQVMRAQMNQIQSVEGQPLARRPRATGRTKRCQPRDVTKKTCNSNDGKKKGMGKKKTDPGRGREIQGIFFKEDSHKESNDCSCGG
# [11] = target: T3, Ephrin type-B receptor 2 (Homo sapiens); conditions: at 10 µM
# [12] = target: T4, Ephrin type-B receptor 3 (Homo sapiens) (UniProt P54753); conditions: at 1 µM
# T4 sequence (whole entry): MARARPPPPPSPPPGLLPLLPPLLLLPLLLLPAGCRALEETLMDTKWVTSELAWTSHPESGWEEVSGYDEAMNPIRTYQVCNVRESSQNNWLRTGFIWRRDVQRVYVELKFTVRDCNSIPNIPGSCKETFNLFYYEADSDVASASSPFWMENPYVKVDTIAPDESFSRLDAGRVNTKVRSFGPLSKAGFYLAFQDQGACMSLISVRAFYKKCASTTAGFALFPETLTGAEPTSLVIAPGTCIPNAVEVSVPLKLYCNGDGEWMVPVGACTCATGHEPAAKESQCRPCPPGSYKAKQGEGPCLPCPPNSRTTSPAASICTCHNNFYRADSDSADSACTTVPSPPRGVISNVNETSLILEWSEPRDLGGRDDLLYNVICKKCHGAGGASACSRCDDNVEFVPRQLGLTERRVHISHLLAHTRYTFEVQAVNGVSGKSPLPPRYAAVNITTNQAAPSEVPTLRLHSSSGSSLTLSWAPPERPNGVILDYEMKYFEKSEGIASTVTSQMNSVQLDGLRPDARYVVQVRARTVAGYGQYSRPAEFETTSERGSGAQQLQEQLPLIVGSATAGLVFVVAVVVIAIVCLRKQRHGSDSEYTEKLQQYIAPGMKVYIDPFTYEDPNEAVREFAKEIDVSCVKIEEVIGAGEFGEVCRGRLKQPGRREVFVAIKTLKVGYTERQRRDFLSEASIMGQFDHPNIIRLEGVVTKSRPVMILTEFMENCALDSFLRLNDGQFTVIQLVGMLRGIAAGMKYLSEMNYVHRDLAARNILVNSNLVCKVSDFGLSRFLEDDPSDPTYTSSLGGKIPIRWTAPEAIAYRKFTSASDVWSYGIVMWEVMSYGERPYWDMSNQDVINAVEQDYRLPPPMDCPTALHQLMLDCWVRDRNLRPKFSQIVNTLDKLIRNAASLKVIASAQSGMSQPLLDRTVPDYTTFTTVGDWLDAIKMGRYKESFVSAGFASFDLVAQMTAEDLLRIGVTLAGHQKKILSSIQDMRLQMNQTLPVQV
# [13] = target: Focal adhesion kinase 1 (Homo sapiens) (UniProt Q05397); conditions: at 1 µM
# Focal adhesion kinase 1 (Homo sapiens), sequence (Q05397 2-1052 limits assumed): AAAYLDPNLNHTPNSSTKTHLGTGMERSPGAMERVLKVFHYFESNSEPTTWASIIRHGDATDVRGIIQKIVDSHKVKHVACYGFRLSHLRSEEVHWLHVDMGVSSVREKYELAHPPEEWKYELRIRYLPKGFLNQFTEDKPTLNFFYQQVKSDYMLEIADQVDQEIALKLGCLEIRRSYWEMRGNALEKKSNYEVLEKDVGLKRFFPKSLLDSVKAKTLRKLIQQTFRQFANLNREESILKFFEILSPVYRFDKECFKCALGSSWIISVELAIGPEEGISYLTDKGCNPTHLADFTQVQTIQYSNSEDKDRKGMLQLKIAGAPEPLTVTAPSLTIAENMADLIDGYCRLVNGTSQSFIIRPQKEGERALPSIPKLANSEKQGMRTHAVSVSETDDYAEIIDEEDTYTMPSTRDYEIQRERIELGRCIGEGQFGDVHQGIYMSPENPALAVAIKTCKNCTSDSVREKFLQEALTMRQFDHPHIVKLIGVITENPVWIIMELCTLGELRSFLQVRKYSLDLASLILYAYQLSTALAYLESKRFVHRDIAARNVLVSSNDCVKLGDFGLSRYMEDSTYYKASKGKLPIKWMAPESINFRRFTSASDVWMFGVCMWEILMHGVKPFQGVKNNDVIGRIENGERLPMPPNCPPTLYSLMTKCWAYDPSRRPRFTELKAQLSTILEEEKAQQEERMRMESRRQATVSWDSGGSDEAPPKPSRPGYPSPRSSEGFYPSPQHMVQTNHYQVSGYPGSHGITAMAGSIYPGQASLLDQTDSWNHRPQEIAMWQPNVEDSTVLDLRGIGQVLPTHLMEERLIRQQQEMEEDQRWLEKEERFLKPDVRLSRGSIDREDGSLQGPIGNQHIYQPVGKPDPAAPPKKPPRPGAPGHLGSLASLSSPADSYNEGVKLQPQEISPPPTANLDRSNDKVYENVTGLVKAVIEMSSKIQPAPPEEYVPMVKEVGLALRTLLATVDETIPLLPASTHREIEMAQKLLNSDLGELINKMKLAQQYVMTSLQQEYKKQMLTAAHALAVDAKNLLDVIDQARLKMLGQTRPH
# [14] = target: T5, Ephrin type-A receptor 3 (Homo sapiens) (UniProt P29320); conditions: at 10 µM
# T5 sequence (whole entry): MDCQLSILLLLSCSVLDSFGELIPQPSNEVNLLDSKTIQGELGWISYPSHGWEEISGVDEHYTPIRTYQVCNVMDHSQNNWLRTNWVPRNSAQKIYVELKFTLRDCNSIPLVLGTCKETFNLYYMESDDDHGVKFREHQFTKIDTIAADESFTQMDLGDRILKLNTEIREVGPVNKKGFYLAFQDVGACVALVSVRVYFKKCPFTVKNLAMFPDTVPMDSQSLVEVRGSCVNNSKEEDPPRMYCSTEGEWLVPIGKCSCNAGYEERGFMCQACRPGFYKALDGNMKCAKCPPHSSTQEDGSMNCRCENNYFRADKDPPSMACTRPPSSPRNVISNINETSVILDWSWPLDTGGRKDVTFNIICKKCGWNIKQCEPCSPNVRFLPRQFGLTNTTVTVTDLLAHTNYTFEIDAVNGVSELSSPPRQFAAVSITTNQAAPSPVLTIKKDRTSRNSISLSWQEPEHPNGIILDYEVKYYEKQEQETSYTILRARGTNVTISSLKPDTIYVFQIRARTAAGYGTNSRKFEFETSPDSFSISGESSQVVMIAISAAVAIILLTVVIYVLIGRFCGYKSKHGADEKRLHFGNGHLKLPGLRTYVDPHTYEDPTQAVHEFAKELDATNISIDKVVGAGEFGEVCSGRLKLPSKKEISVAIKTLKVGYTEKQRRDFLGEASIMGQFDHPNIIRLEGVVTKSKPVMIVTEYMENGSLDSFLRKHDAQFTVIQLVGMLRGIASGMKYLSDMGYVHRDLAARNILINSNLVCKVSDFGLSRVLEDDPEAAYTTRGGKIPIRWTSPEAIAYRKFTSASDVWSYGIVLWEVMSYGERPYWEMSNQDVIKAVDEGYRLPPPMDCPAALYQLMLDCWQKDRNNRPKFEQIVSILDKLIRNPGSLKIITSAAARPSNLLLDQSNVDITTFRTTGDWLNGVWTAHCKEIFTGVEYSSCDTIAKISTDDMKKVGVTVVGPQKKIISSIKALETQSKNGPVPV
# [15] = target: Receptor tyrosine-protein kinase erbB-4 (Homo sapiens) (UniProt Q15303); conditions: at 10 µM
# Ephrin type-A receptor 4 (Homo sapiens), sequence (P54764 whole entry): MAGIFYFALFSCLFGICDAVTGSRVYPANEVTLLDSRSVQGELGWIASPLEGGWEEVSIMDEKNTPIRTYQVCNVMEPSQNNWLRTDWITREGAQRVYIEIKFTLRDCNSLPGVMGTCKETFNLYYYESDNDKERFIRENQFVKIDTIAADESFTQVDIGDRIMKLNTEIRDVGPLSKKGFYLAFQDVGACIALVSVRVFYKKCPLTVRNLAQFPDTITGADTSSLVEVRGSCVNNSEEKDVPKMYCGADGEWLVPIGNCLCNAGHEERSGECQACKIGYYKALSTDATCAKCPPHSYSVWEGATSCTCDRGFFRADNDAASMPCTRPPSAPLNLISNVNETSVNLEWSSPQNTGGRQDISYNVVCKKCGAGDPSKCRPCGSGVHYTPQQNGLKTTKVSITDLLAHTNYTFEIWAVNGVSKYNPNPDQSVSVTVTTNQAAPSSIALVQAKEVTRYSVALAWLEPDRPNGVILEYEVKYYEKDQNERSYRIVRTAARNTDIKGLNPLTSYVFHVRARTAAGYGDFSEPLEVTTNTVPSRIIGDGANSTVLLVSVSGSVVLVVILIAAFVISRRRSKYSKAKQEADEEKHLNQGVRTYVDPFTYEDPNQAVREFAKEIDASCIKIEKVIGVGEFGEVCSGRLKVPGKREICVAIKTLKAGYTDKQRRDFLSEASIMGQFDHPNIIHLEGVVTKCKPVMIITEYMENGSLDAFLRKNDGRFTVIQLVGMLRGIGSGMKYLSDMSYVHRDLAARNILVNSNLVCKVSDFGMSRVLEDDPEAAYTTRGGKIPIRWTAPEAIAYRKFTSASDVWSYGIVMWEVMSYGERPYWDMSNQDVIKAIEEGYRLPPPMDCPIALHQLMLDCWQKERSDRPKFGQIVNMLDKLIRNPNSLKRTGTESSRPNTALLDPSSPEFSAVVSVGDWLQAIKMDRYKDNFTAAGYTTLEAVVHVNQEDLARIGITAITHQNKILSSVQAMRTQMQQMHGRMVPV
compound,measurement,setting,value
Nc1nc(Nc2ccc(S(N)(=O)=O)cc2)nn1C(=O)c1c(F)cccc1F,residual activity,[1],108%
same,residual activity,[2],95%
same,residual activity,[3],103%
same,residual activity,[4],73%
same,residual activity,[5],52%
same,residual activity,[6],8%
same,residual activity,[7],55%
same,residual activity,[8],78%
same,residual activity,[9],14%
same,residual activity,[10],103%
same,residual activity,[11],68%
same,residual activity,[12],115% (inactive)
same,residual activity,[13],102%
NC(=O)c1cccc(-c2cc(Nc3ccc(OC(F)(F)F)cc3)ncn2)c1,residual activity,[13],147%
CC(C)N(CCC(=O)c1ccc2ccccc2c1)Cc1ccccc1,residual activity,[14],85%
same,residual activity,[15],78%
